Screening results (PubChem BioAssay)
TROY NFkB inh: inhibitors of TROY-dependent NF-kB signaling; Q293 LMP1-TROYcd NF-kB luciferase reporter, 4 h; inhibition, % at 10 µM; actives 0.98% (n = 360,000);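 active = compounds whose plate-normalised and pattern-corrected inhibition of the luciferase reporter signal at the single screening dose is 50% or more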
MITF TRPM1 inh: MITF TRPM1 promoter inhibition in SK-MEL-5 cells; actives 0.83% (n = 330,000); SK-MEL-5 TRPM1 promoter luciferase, 24 h; inhibition, % at 12.5 µM; AID 488899;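 active = mean inhibition across replicates of 60% or more, whatever share of single replicates reaches that level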
EBV LMP1 NFkB: inhibitors of Epstein-Barr LMP1-induced NF-kappaB reporter; LMP1-induced NF-kappaB luciferase reporter cells, luminescence; inhibition, % at 12.5 µM; actives 0.69% (n = 350,000); AID 504558; in the data active = inhibition above about 41%;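 also: 0% = neutral control wells and 100% = reference inhibitor control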
Shn3 inh set2: reduces Shn3 3'UTR luciferase signal in osteoblasts | Clone20 osteoblast Shn3 3'UTR firefly luciferase, 24 h | inhibition, % at 12.5 µM | actives 0.52% (n = 360,000);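 active = mean inhibition of at least 75% with every replicate also reaching 75%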;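 also: 0% = median of neutral control wells and 100% = pilot-screen positive control compound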
TWEAK-Fn14 inh: inhibitors of TWEAK-Fn14 interaction signaling | TWEAK-stimulated Fn14 reporter cells, luciferase luminescence, 8 h | inhibition, % at 10 µM | actives 2% (n = 360,000) | AID 1159606; in the data active = inhibition above about 50%
Peg3 prom inh: reduces Peg3 promoter-driven luciferase expression in HeLa; HeLa PEG-Prom luciferase reporter, luminescence, overnight; inhibition, % at 20 µM; actives 1.7% (n = 360,000); AID 588405;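 active = inhibition of at least 50% at 20 µM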
The depositor's hits bear a star; / = no result shown. Rows were chosen to be rich in hits. Some 4.1% of all compounds tested hit in one or more screens of this group.

SMILES | TROY NFkB inh | MITF TRPM1 inh | EBV LMP1 NFkB | Shn3 inh set2 | TWEAK-Fn14 inh | Peg3 prom inh
CNC(=O)/C(=C\c1cccc(Oc2ccccc2)c1)NC(=O)c1ccccc1 | -20 | 8 | 2 | 18 | -3 | 27
COc1ccc(OC)c(NS(=O)(=O)c2c(C)nc3sccn3c2=O)c1 | -1 | -6 | -7 | -50 | -12 | 10
N#CCCN(C(=O)CCl)c1cccc(Cl)c1 | 19 | 37 | 45* | -15 | 49 | 54*
COc1ccc(-c2cc(-c3nnc(COC(=O)C4CC4)o3)c3ccccc3n2)cc1OC | -9 | -7 | 0 | 8 | 9 | 22
CC1(C)Cc2c(c(=S)nc(-c3ccccc3)n2CCOCCO)CO1 | / | -7 | -3 | 12 | 55* | 5
O=C(NCc1ccco1)c1cnn2c(C(F)F)cc(-c3ccccc3)nc12 | 22 | 22 | -8 | -5 | -41 | 12
Cc1ccc(C=C2C=C(c3ccccc3)OC2=O)cc1 | -42 | / | -3 | -33 | -20 | -195
CCCCCNc1nc2sc3c(c2c(=O)n1-c1cccc(Cl)c1)CCN(C)C3 | 0 | -4 | 1 | 35 | -40 | -5
Cn1nc(C(=O)Nc2ccc(S(=O)(=O)N3CCCCC3)cc2)ccc1=O | 5 | 9 | 16 | 9 | 104* | 26
COc1ccc(/C=N/NC(=O)c2ccn[nH]2)cc1COc1ccc([N+](=O)[O-])c(C)c1 | 2 | / | / | 8 | 18 | 11
CN(C)/C=C/C(=O)c1ccc(N2CCN(c3ncc(C(F)(F)F)cc3Cl)CC2)cc1 | 0 | 26 | 5 | 78 | 19 | 73*
Cn1nc(C(=O)N2CCCCC2)c2c1-c1ccccc1S(=O)(=O)C2 | 15 | -1 | 6 | -7 | 0 | 4
O=C(OCc1nnc(-c2ccccc2)o1)c1ccc2ccccc2n1 | / | -6 | -6 | -21 | 79* | -61
COc1ccc(CN2CC[C@@H](N3CCOCC3)[C@H](O)C2)cc1F | -3 | 2 | -2 | -16 | -3 | 10
O=C(C1CC1)N1CCc2cc(S(=O)(=O)NCc3ccccc3)ccc21 | -5 | -2 | 7 | 7 | 2 | -2
Cc1cccc(C)c1OCC(=O)Nn1c(C)nc2ccccc2c1=O | / | 9 | 4 | -18 | 78* | 0
O=C(CSc1nc2[nH]ncc2c(=O)n1-c1ccccc1)NCCc1ccccc1 | 1 | 3 | 5 | 18 | -3 | 1
O=C(COc1ccccc1F)Nc1cc(S(=O)(=O)Nc2cccc(Cl)c2)ccc1O | 42 | 13 | -1 | 10 | 24 | 25
Cc1c(NC(=O)/C(=C\c2ccccc2)NC(=O)c2ccccc2)c(=O)n(-c2ccccc2)n1C | -9 | 3 | 0 | -15 | 94* | 2
COc1cc(C(=O)N/N=C/c2ccc(OC(=O)c3cccc(C)c3)cc2)ccc1O | 51* | -9 | -4 | -19 | -3 | -21
COc1ccc2c(C)nc(Nc3nc(-c4ccccc4)cc(=O)[nH]3)nc2c1 | 58* | 70* | -143 | -97 | 63* | 108*
NC1=C(c2ccccc2)C(=O)NC1=O | -6 | 1 | -3 | -5 | 11 | 1
CCOC(=O)N(O)c1ccc(C=Cc2ccccc2)cc1 | 24 | -56 | 86* | 29 | 20 | -81
CN1CCCN(Cc2ccccc2Br)CC1 | 1 | 19 | -13 | -4 | 2 | 7
CC1CN(c2ccc(S(=O)(=O)N3CCCC3)cn2)CC(C)O1 (centres undefined) | 32 | -3 | -1 | 0 | -6 | 7
SMILES | TROY NFkB inh | MITF TRPM1 inh | EBV LMP1 NFkB | Shn3 inh set2 | TWEAK-Fn14 inh | Peg3 prom inh
CC(=O)c1c(C)oc2c1C(=O)c1ccccc1C2=O | 28 | 79* | 4 | -5 | 24 | 42
COc1ccc(/C=N/Nc2snc(SC)c2C#N)cc1OC | -26 | -87 | -10 | -34 | -1 | -269
COc1ccc(-c2csc3ncnc(NCCN4CCOCC4)c23)cc1 | 43 | 1 | 46* | 22 | 45 | 30
COc1cccc(NC(=O)N2CCN(c3nc(-c4cccc(OC)c4)cs3)CC2)c1 | 37 | 17 | 24 | 32 | 67* | 51*
CCCCn1c(N)c(N(CCC(C)C)C(=O)c2ccc([N+](=O)[O-])s2)c(=O)[nH]c1=O | 17 | 33 | 4 | -49 | 8 | -6
COc1ccc(C(=O)Nc2ccc3ncccc3c2)cc1 | 38 | 16 | 2 | 7 | 75* | -51
